The whole screen tested about 59,000 compounds, of which about 6,500 (11%) were called active. Not shown: some 15% with an inconclusive outcome. No stated cut-off is given here; in the data, active means max dye-equivalent concentration above about 10 nM; inconclusive means mostly about 1.1 nM to 9.6 nM; inactive means weaker than that. The list comes from a sample in which actives are over-represented; it also holds similar structures and randomly drawn compounds.
Assay: qHTS Assay for Spectroscopic Profiling in A350 Spectral Region
Conditions: Compound autofluorescence, 340/450 nm, Alexa 350 dye-equivalents; stronger effect = higher value

Max dye-equivalent concentration, active:
COc1ccc(CCn2c(-c3ccco3)nc3nc4ccccc4nc32)cc1OC 11 nM
O=C(Nc1nc2cc3c(cc2s1)OCCO3)c1cccc(S(=O)(=O)N2CCOCC2)c1 15 nM
CCc1nc2ccccc2n(CCOCCOCCn2c(=O)c(CC)nc3ccccc32)c1=O 45 nM
CN(c1nc2ccccc2n2c(-c3ccco3)nnc12)S(=O)(=O)c1ccccc1 39 nM
Cn1c(=O)cc(SCC(=O)N2CCCC2)c2cc(Cl)ccc21 12 nM
CC(=O)C1=C(O)C(=O)N(c2ccc(S(N)(=O)=O)cc2)C1c1ccccc1F (stereo not drawn) 23 nM
CC(Nc1nc(N2CCCC2)nc2ccccc12)c1ccccc1 (stereo not drawn) 170 nM
CCOc1ccc2nc(N3CCCN(C(=O)Nc4ccccc4C)CC3)c(C#N)cc2c1 16 nM
COc1ccc2nc(NC(=O)c3ccc(Br)s3)sc2c1 550 nM

Max dye-equivalent concentration, inactive:
CCCCC(=O)Nc1ccc(C(=O)NCCCn2ccnc2)cc1
CSc1nnc(-c2ccncc2)n1CCCN1CCCC1=O
COc1ccc(CCNS(=O)(=O)c2ccc(C(=O)NCc3ccco3)cc2)cc1OC
O=C(Cn1nnc(-c2ccc3c(c2)OCO3)n1)NCc1ccco1
O=C(CN(c1ccc2c(c1)OCCO2)S(=O)(=O)c1ccccc1)Nc1ccc2c(c1)OCO2
CCCn1c(SCC(=O)N2CCc3ccccc32)nnc1-c1ccncc1
Cn1c(C(=O)NCCN2CCc3ccccc3C2)cc2c(=O)[nH]c3ccccc3c21
COc1ccc(OC)c([C@H](O)CNC(=O)CN)c1
CC(C)C(c1nnnn1CCc1ccccc1)N1CCN(C(=O)c2ccco2)CC1 (stereo not drawn)
CCOC(=O)c1c(C)[nH]c(C)c1C(=O)CSc1nc(N)cc(N)n1
COc1ccc(CC(=O)Nc2c3c(nn2-c2cccc(Cl)c2)CS(=O)C3)cc1 (stereo not drawn)
O=C(O)c1cscn1
Cc1noc(C)c1CSc1nnc2ccc3ccccc3n12
O=C(O)c1ccc(C(=O)c2ccccc2C(=O)O)cc1C(=O)O
COCCNc1ncnc2ccc(-c3cccnc3)cc12
COc1ccc(-c2nnc(SCC(=O)c3cccs3)o2)c(OC)c1
Cc1nn2c3cc(N4CCOCC4)ccc3nc2c2ccccc12
N#Cc1ccccc1-n1c(N)c(C(=O)N2CCCC2)sc1=S
O=C(Nc1cccc(F)c1)N1CC2(CCN(C(=O)c3cnccn3)CC2)C1
CN1CCN(c2nc3c(c(=O)[nH]c(=O)n3C)n2Cc2cccc3ccccc23)CC1
CCCc1[nH]nc2c1C(c1c(C)nn(-c3ccccc3)c1Cl)C(C#N)=C(N)O2 (stereo not drawn)
O=S(=O)(N1CCOCC1)N1CCN(c2ccccc2F)CC1
N#C/C(=C\c1ccc(O)c(O)c1)C(=O)NCc1ccccc1
COC(=O)c1[nH]c2ccccc2c1NS(=O)(=O)c1ccc(OC)cc1OC
CCOC(=O)c1sc(NC(=O)c2cc(S(=O)(=O)N3CCOCC3)ccc2C)nc1C
CCCc1[nH]nc2c1C(c1ccc(OC)c(Cn3nc(C)c(Br)c3C)c1)C(C#N)=C(N)O2 (stereo not drawn)
O=C(O)CCN1C(=O)CC2(CCCCC2)C1=O
Cc1cc(NC(=O)COC(=O)c2ccc(F)c(S(=O)(=O)N3CCOCC3)c2)no1
O=C1CC(c2ccccc2)C(=O)N1c1cccc(O)c1 (stereo not drawn)
CCCCCNC(=O)Cc1ccc(OC)cc1
C[C@H]1O[C@@H](CC(=O)O)Cc2c1c(O)c1c(O)cc(-c3cc(=O)c4c(=O)c5c(c(=O)c=4c3=O)C[C@H](CC(=O)O)O[C@@H]5C)c(O)c1c2O
Cc1ccccc1CN1CCN(C(=O)c2cccc(F)c2)CC1
CCOC(=O)c1cnc(SCC(=O)NCc2ccco2)nc1N
CCCCC(CCC(=O)Nc1ccc(C(=O)OCC)cc1)C(=O)O (stereo not drawn)
CCCCC(=O)N1CC2(C)CN(C(=O)CCCC)CC(C)(C1)C2=O
COc1ccccc1Nc1nc(N)nc(CN(C)C2CCCCC2)n1
O=C(Cn1nnc2ccccc2c1=O)Nc1cc(C(F)(F)F)ccc1N1CCOCC1
CN1CCN(C(=O)c2ccc(NS(=O)(=O)c3ccccc3)cc2)CC1
CNc1cc(-c2c(C)noc2C)ncn1
COc1ccc(CNC(=O)C2CCN(S(=O)(=O)N3CCOCC3)CC2)cc1
CCCSc1nc2c(c(=O)[nH]c(=O)n2C)n1CCc1ccccc1
Cc1ccc(C)c(NC(=O)C2CCCN2C(=O)OC(C)(C)C)c1 (stereo not drawn)
Cc1ccc(S(=O)(=O)N2CCN(C(=O)CCC(=O)NC3CCCc4ccccc43)CC2)cc1 (stereo not drawn)
Cc1ccc(NC(=O)N2CCC(C(=O)NCc3ccc(F)cc3)CC2)cc1

Source: PubChem BioAssay AID590 (National Center for Advancing Translational Sciences (NCATS), 2007)
